Assay outcomes as filed in PubChem.
Only some compounds are listed: those with a hit (about 10% of all), similar ones and a draw of the others.
NIH3T3 tox: cytotoxic compounds in NIH 3T3 cells | NIH 3T3 viability, CellTiter-Glo ATP luminescence, 48-72 h | Potency, µM (highest dose often 96.7 µM), without a hit: at the highest dose activity change, negative = cytotoxicity, most hits filed as inhibitors | actives 4.3% (n = 94,000) | AID 1345082; note: % is set by controls: 0 for no effect and ±100 for the full control effect; nearly all actives have a fitted effect of over 55% in size
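NIH 3T3 cells at 400 cells/well received 23 nL of compound by pintool and were incubated 48 or 72 h at 37 °C. Viability was read as ATP-coupled CellTiter-Glo luminescence.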
HEK cytotox: cytotoxic compounds in HEK 293 cells | HEK 293 viability, ATP luminescence (CellTiter-Glo), 48-72 h | Potency, µM (doses to about 115 µM), for the others: top-dose activity change, negative = cytotoxicity, hits mostly inhibitors | actives 6.6% (n = 94,000) | AID 1345083; note: % is set by controls: 0 for no effect and ±100 for the full control effect; nearly all actives have a fitted effect of over 60% in size
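Viability of HEK 293 cells, plated at 250 cells/well, was judged by cellular ATP after compound treatment for 48 or 72 hr. Luminescence was imaged 10 min after CellTiter-Glo addition at room temperature.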
NPR1 antag: blocks ANP-stimulated signaling of human Npr1 receptor. AID 1347048. P16066. HEK293 hNpr1 GloSensor cGMP, ANP-stimulated luminescence. actives 1.6% (n = 76,000). Potency, µM (titrated, usually from 46.3 µM), for inactives: at the highest dose activity change, negative = inhibition, usual class: inhibitors; calls by dose curve; note: % is set by controls: 0 for no effect and ±100 for the full control effect; nearly all actives have a fitted effect of over 60% in size
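Compound pre-incubated 30 min at room temperature on GloSensor-loaded HEK293 cells stably carrying hNpr1 and the pGS-40F cGMP biosensor. Stimulation uses hNppA at 0.1 nM final; luminescence is taken at baseline and 20 min post-agonist.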
GPT2 inhibitor: inhibitors of human GPT2 alanine aminotransferase; Q8TD30; Recombinant GPT2, coupled pyruvate oxidase/HRP Amplex Red fluorescence; Potency, µM (highest dose often 57.7 µM), inactives show at the top dose activity change, negative = inhibition, most hits filed as inhibitors; actives 0.25% (n = 100,000); note: % is set by controls: 0 for no effect and ±100 for the full control effect; nearly all actives have a fitted effect of over 60% in size
Target sequence (Q8TD30 whole entry, looked up): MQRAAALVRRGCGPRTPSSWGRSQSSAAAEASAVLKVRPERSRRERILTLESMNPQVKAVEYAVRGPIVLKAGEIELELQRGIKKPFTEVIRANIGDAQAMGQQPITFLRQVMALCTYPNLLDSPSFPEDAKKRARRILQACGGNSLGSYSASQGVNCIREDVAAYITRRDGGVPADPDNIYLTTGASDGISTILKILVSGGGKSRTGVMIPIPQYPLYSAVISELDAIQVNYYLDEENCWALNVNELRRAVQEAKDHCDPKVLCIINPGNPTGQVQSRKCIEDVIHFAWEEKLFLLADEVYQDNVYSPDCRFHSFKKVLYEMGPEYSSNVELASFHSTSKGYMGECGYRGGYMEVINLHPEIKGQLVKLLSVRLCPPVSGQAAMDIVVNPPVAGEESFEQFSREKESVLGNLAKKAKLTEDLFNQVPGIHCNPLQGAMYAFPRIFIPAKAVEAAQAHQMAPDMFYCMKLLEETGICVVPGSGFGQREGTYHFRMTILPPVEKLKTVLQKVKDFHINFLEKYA
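Fluorescence of coupled pyruvate oxidase/HRP/Amplex Red system (50uM Amplex, 30 min, dark) reports pyruvate formed by GPT2. Enzyme reaction: 10ng/uL GPT2, 2mM L-alanine, 250uM a-KG, 30 min room temperature, pH 7.5; 50uM AOA control.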
FLuc inh: inhibitors of firefly (Photinus pyralis) luciferase. AID 1347043. purified P. pyralis luciferase, luminescence, biochemical. P08659. actives 2.5% (n = 76,000). Potency, µM (doses to about 115 µM), actives largely listed as inhibitors; note: % is set by controls: 0 for no effect and ±100 for the full control effect; nearly all actives have a fitted effect of over 65% in size
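Purified P. pyralis luciferase (10nM final) in 50mM Tris acetate pH 7.5, 10mM Mg acetate, 0.01% Tween-20, 0.05% BSA with 10uM D-luciferin and 10uM ATP. Compounds titrated qHTS. Luminescence imaged on CCD.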
NPR1 antag cnf: hNpr1 antagonism, confirmation assay; shares compounds with NPR1 antag; HEK293 hNpr1 cGMP GloSensor luminescence, ANP-stimulated; Potency, µM (titrated, usually from 57.6 µM), for the others: at the top dose activity change, negative = inhibition, usual class: inhibitors; actives 76% (n = 1,400); calls by dose curve; note: nearly all actives have a fitted effect of over 70% in size
Npr2 selectivity: hNpr2 antagonism, selectivity versus Npr1; HEK293 hNpr2 GloSensor cGMP luminescence, CNP-stimulated; actives 67% (n = 1,400); Potency, µM (series often up to 57.6 µM), for inactives: at the top dose activity change, negative = inhibition, actives largely listed as inhibitors; shares compounds with NPR1 antag; calls by dose curve; note: nearly all actives have a fitted effect of over 70% in size
FLuc counter: inhibits firefly luciferase, false Npr1 antagonist flag; Potency, µM (doses to about 57.6 µM), without a hit: at the highest dose activity change, negative = inhibition, most hits filed as inhibitors; purified FLuc enzyme, luminescence, Km substrate; actives 0.7% (n = 1,400); shares compounds with NPR1 antag; note: 0% is about no effect
GloSensor cGMP: counter-screen for Npr1 antagonists: GloSensor control cell line; actives 69% (n = 1,400); shares compounds with NPR1 antag; Potency, µM (series often up to 57.6 µM), for the others: at the top dose activity change, negative = inhibition, actives largely listed as inhibitors; HEK293 GloSensor cGMP, SNP-stimulated, luminescence; calls by dose curve; note: % is set by controls: 0 for no effect and ±100 for the full control effect; nearly all actives have a fitted effect of over 70% in size
* = called active by the depositor; i = inactive; ? = inconclusive; / = no result shown; [ ] = another dose, or the depositor's remark. Unless noted, calls come from the whole dose curve; as a rule, active = well fitted curve in the direction sought with a large enough effect; inconclusive = small, poorly fitted or top-dose-only effect, or another doubt; inactive = no such curve, though single readings can be large; an effect the other way counts as inactive or inconclusive. Potency is the fitted concentration of half-maximal effect.

SMILES | NIH3T3 tox | HEK cytotox | NPR1 antag | GPT2 inhibitor | FLuc inh | NPR1 antag cnf | Npr2 selectivity | FLuc counter | GloSensor cGMP
CC(C)(C)CC(=O)N[C@H]1CC(C)(C)[C@@H]2C[C@@](C)(O)CC[C@]12CCC(=O)NCCc1c[nH]c2ccccc12 | ? | -11% | -2% | i | i | / | / | / | /
CC1=C[C@@H](CN2CCN(c3ccccn3)CC2)[C@H](C(C)C)C[C@H]1Cc1nnc(C)o1 | ? | ? | 7%[70.6 µM] | -6%[88.5 µM] | i | / | / | / | /
O=C(O)Cn1ccc2cc(OCc3cccc(-c4ccc(F)c(Cl)c4)c3)cnc21 | -15%[138 µM] | ? | 1%[70.6 µM] | i | i | / | / | / | /
COCCCn1c(=O)c(C(=O)N2CCN(C(=O)Cc3ccc(OC)cc3)CC2)nc2cccnc21 | i | i | / | i | / | / | / | / | /
COc1ccc(-c2nc(C(C)C)nc3c2CCN(C(=O)c2ccc(C)cc2)CC3)cc1 | ? | ? | 5% | i | i | / | / | / | /
CN1C(=O)C(c2ccccc2)CC12CCN(CCC(=O)O)CC2 (configuration not stated) | 1% | 4% | -1% | 5% | i | / | / | / | /
O=C(Nc1cccc(F)c1)C1CCN(c2cc(C(F)(F)F)ncn2)CC1 | ? | ? | 11µM* | ? | i | 22µM* | ? | 0% | 19µM*
O=C(c1cccc(Br)c1)N1CCN(c2cc(-c3ccc(Cl)cc3)[nH]n2)CC1 | 32µM* | 40µM* | ? | i | i | 24µM* | ? | -1% | ?
Cc1ccccc1-c1cnc2[nH]cc(CC(=O)Nc3cccnc3)c2c1 | ? | ? | 16µM* | -7%[88.5 µM] | i | 25µM* | 31µM* | -3%[86.2 µM] | 22µM*
COC(=O)N(C)Cc1cccc(N2CCN(Cc3c(Cl)ccc(Cl)c3Cl)CC2)c1F | -32% | ? | / | / | / | / | / | / | /
CC1=C[C@@H](CNC(=O)C2CC2)[C@H](C(C)C)C[C@H]1Cc1nc2ccccc2n1C | 100µM* | 45µM* | 25µM* | -7%[88.5 µM] | i | 31µM* | 35µM* | 3%[86.2 µM] | 25µM*
O=C(NCCc1ccc(Cl)cc1)C1CCc2nnc(-c3ccc(Cl)cc3Cl)n21 (configuration not stated) | ? | ? | / | -13% | / | / | / | / | /
O=C(Cc1ccc(F)cc1)N1CCN(c2cc(-c3ccc(Cl)cc3)[nH]n2)CC1 | ? | 40µM* | ? | i | i | ? | ? | 1% | ?
O=C(Nc1ccc2c(c1)OCCO2)N1CCC2(CC1)CC(N1CCOCC1)CCO2 (configuration not stated) | -13% | 2% | / | i | / | / | / | / | /
CN(C)C(=O)c1ccc(-c2cc3c(cn2)CN(CCc2ccccc2)CCN3)cc1 | ? | ? | -14%[70.6 µM] | i | i | / | / | / | /
Cc1ccc(C(=O)N2CCN(CCn3nc4n(c3=O)CCCC4)CC2)cc1 | -10% | -12% | / | / | / | / | / | / | /
Cc1nn2c(c1-c1ccnn1C(C)C)N(Cc1ccc(O)cc1)CCC2 | ? | ? | -7%[70.6 µM] | i | i | / | / | / | /
CC(c1cccs1)N(C)Cc1cccnc1 (configuration not stated) | -4%[174 µM] | -6%[230 µM] | 3%[70.6 µM] | -6%[88.5 µM] | i | / | / | / | /
C[C@H](O)[C@H](O)/C=C/c1cccc(O)c1CO | / | / | / | i | / | / | / | / | /
CN(C)c1cccc(Oc2nnnn2[C@H]2CO[C@H]3[C@@H]2OC[C@@H]3NC(=O)c2ccccc2)c1 | -29% | ? | 13µM* | i | i | ? | ? | -3% | ?
CNc1nccc(N2CCC(CC(=O)N(C)CCCc3c(C)nn(C)c3C)CC2)n1 | ? | ? | ? | 1% | i | / | / | / | /
CCN(CC)C(=O)N1CC(Oc2ccc(-c3noc(COC)n3)cc2)C1 | ? | ? | 10µM* | -8% | i | 9.7µM* | 8.6µM* | 3% | 6.9µM*
O=c1c2nc(N3CCC(c4ccccc4)CC3)ccc2ncn1-c1cccnc1 | ? | ? | 3%[70.6 µM] | 1%[88.5 µM] | ? | / | / | / | /
COc1ccccc1CN1CCc2nc(C(=O)Nc3ccc(Cl)cc3)oc2CC1 | 50µM* | 28µM* | 13µM* | i | i | 14µM* | 18µM* | 0%[86.2 µM] | 13µM*
O=C(Nc1cccc(C(F)(F)F)c1)c1nc2c(o1)CCN(Cc1ccccc1F)CC2 | 50µM* | 63µM* | ? | -24%[88.5 µM] | i | ? | ? | -27%[86.2 µM] | ?
CC1=NS(=O)(=O)N(C)C=C1C(=O)OCc1nc(Cc2ccc(C)cc2)no1 | -22% | -27% | 11µM* | i | i | 22µM* | ? | 2% | 19µM*
CN(C(=O)C1(c2ccc(Cl)cc2)CCOCC1)C1CCc2ccccc21 (configuration not stated) | ? | ? | / | 2% | / | 19µM* | 9.7µM* | 5% | 6%
CN(CCc1ccccc1)C(=O)CCC1CCN(c2cc(NC3CC3)ncn2)CC1 | ? | 35µM* | 11µM* | ? | i | 22µM* | 22µM* | -14% | 14µM*
